The whole screen tested about 5,500 compounds, of which about 2,000 (36%) were called active. Another 18% or so got no clear call; they are omitted. Cut-off read from the data, not from the text of the source: active = normalized growth mostly below about 0.91 (no sharp cut-off); inconclusive = no clear call, values can overlap the other calls; inactive = mostly above about 0.92. This is one part of the list.
Assay: chemical genetic growth profiling, strain panel (AID 1159580);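 note: tested at 20 µM; growth read once vehicle control cultures reached saturation at 30 °C; 1 = growth at the plate median or of vehicle wells; lower values mean less growth of the strain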
Settings: growth OD

Measured: normalized growth

Oc1cc(O)c2c(c1)O[C@H](c1cc(O)c(O)c(O)c1)[C@H](O)C2
inactive: S. cerevisiae deletion strains, locus YJR043C, strain POL32, hits give low values 1.05 | S. cerevisiae deletion strains, locus YJR066W, strain TOR1, hits give low values 0.918 | S. cerevisiae deletion strains, locus YKL009W, strain mrt4, hits give low values 0.976 | S. cerevisiae deletion strains, locus YKL068W, hits give low values 1 | S. cerevisiae deletion strains, locus YKL085W, strain MDH1 (second series), hits give low values 1 | S. cerevisiae deletion strains, locus YKL085W, strain MDH1, hits give low values 1 | S. cerevisiae deletion strains, locus YKL160W, strain elf1, hits give low values 1.01 | S. cerevisiae deletion strains, locus YKR001C, strain vps1, hits give low values 0.973 | S. cerevisiae deletion strains, locus YKR026C, strain gcn3, hits give low values 1.02 | S. cerevisiae deletion strains, locus YKR091W, strain srl3, hits give low values 1.02 | S. cerevisiae deletion strains, locus YLL001W, strain dnm1, hits give low values 1.03 | S. cerevisiae deletion strains, locus YLL026W, hits give low values 1.02 | S. cerevisiae deletion strains, locus YLL041C, strain sdh2, hits give low values 1.02 | S. cerevisiae deletion strains, locus YLR027C, strain aat2, hits give low values 1 | S. cerevisiae deletion strains, locus YLR039C, strain RIC1, hits give low values 1.05 | S. cerevisiae deletion strains, locus YLR058C, strain SHM2, hits give low values 0.98 | S. cerevisiae deletion strains, locus YLR102C, strain apc9, hits give low values 0.976 | S. cerevisiae deletion strains, locus YLR113W, strain HOG1, hits give low values 0.977 | S. cerevisiae deletion strains, locus YLR221C, strain rsa3, hits give low values 1.01 | S. cerevisiae deletion strains, locus YLR258W, strain gsy2, hits give low values 1.01 | S. cerevisiae deletion strains, locus YLR262C, strain YPT6 (second series), hits give low values 1.03 | S. cerevisiae deletion strains, locus YLR262C, strain YPT6, hits give low values 1.06 | S. cerevisiae deletion strains, locus YLR268W, strain sec22, hits give low values 0.98 | S. cerevisiae deletion strains, locus YLR320W, strain mms22, hits give low values 1.04 | S. cerevisiae deletion strains, locus YLR330W, strain CHS5, hits give low values 1.01 | S. cerevisiae deletion strains, locus YLR342W, strain FKS1 (second series), hits give low values 0.996 | S. cerevisiae deletion strains, locus YLR342W, strain FKS1, hits give low values 1.01 | S. cerevisiae deletion strains, locus YLR357W, strain rsc2, hits give low values 0.986 | S. cerevisiae deletion strains, locus YLR370C, strain arc18, hits give low values 1.01 | S. cerevisiae deletion strains, locus YLR371W, strain rom2, hits give low values 0.981 | S. cerevisiae deletion strains, locus YLR384C, strain iki3, hits give low values 1.03 | S. cerevisiae deletion strains, locus YLR418C, strain cdc73, hits give low values 1.01 | S. cerevisiae deletion strains, locus YML016C, strain PPZ1, hits give low values 0.981 | S. cerevisiae deletion strains, locus YML032C, strain rad52, hits give low values 1.03 | S. cerevisiae deletion strains, locus YML120C, strain ndi1, hits give low values 1.04 | S. cerevisiae deletion strains, locus YML124C, strain tub3, hits give low values 0.999 | S. cerevisiae deletion strains, locus YMR058W, strain fet3, hits give low values 0.945 | S. cerevisiae deletion strains, locus YMR078C, strain ctf18, hits give low values 1 | S. cerevisiae deletion strains, locus YMR125W, strain sto1, hits give low values 1.02 | S. cerevisiae deletion strains, locus YMR129W, hits give low values 1.02 | S. cerevisiae deletion strains, locus YMR205C, strain PFK2, hits give low values 1.06 | S. cerevisiae deletion strains, locus YMR223W, strain ubp8, hits give low values 0.991 | S. cerevisiae deletion strains, locus YMR231W, strain pep5, hits give low values 0.987 | S. cerevisiae deletion strains, locus YMR307W, strain GAS1, hits give low values 1.07 | S. cerevisiae deletion strains, locus YNL067W, strain RPL9B, hits give low values 0.984 | S. cerevisiae deletion strains, locus YNL071W, strain lat1, hits give low values 1.03 | S. cerevisiae deletion strains, locus YNL153C, strain GIM3, hits give low values 0.957 | S. cerevisiae deletion strains, locus YNL183C, strain NPR1, hits give low values 0.951 | S. cerevisiae deletion strains, locus YNL209W, strain ssb2, hits give low values 1 | S. cerevisiae deletion strains, locus YNL233W, strain BNI4, hits give low values 0.987 | S. cerevisiae deletion strains, locus YNL248C, strain rpa49, hits give low values 1.03 | S. cerevisiae deletion strains, locus YNL250W, strain rad50, hits give low values 0.986 | S. cerevisiae deletion strains, locus YNL271C, strain bni1, hits give low values 0.988 | S. cerevisiae deletion strains, locus YNL298W, strain CLA4, hits give low values 0.969 | S. cerevisiae deletion strains, locus YNL307C, strain MCK1, hits give low values 0.981 | S. cerevisiae deletion strains, locus YNL322C, strain KRE1 (second series), hits give low values 1.02 | S. cerevisiae deletion strains, locus YNR049C, strain mso1, hits give low values 1.02 | S. cerevisiae deletion strains, locus YNR052C, strain pop2, hits give low values 0.994 | S. cerevisiae deletion strains, locus YOL012C, strain htz1 1.18 | S. cerevisiae deletion strains, locus YOL147C, strain pex11, hits give low values 0.988 | S. cerevisiae deletion strains, locus YOR001W, strain rrp6, hits give low values 1.03 | S. cerevisiae deletion strains, locus YOR061W, strain CKA2, hits give low values 0.99 | S. cerevisiae deletion strains, locus YOR069W, strain VPS5, hits give low values 0.99 | S. cerevisiae deletion strains, locus YOR070C, strain gyp1, hits give low values 1 | S. cerevisiae deletion strains, locus YOR080W, strain dia2, hits give low values 1.02 | S. cerevisiae deletion strains, locus YOR083W, strain WHI5, hits give low values 1.01 | S. cerevisiae deletion strains, locus YOR106W, strain vam3, hits give low values 0.999 | S. cerevisiae deletion strains, locus YOR136W, strain idh2, hits give low values 0.976 | S. cerevisiae deletion strains, locus YOR144C, strain elg1, hits give low values 1 | S. cerevisiae deletion strains, locus YOR184W, strain ser1, hits give low values 1.02 | S. cerevisiae deletion strains, locus YOR231W, strain MKK1, hits give low values 0.983 | S. cerevisiae deletion strains, locus YOR265W, strain rbl2, hits give low values 1.02 | S. cerevisiae deletion strains, locus YOR270C, strain vph1, hits give low values 1.1 | S. cerevisiae deletion strains, locus YOR290C, strain snf2, hits give low values 1.02 | S. cerevisiae deletion strains, locus YOR316C, strain cot1, hits give low values 0.98 | S. cerevisiae deletion strains, locus YPL051W, strain arl3, hits give low values 1 | S. cerevisiae deletion strains, locus YPL055C, strain LGE1, hits give low values 1.01 | S. cerevisiae deletion strains, locus YPL078C, strain atp4, hits give low values 1.05 | S. cerevisiae deletion strains, locus YPL106C, strain sse1, hits give low values 0.99 | S. cerevisiae deletion strains, locus YPL240C, strain hsp82, hits give low values 1.02 | S. cerevisiae deletion strains, locus YPL256C, strain CLN2, hits give low values 0.983 | S. cerevisiae deletion strains, locus YPR119W, strain clb2, hits give low values 0.992 | S. cerevisiae deletion strains, locus YPR141C, strain kar3, hits give low values 0.978 | S. cerevisiae deletion strains, locus YPR163C, strain tif3, hits give low values 0.988 | S. cerevisiae deletion strains, locus YPR167C, strain met16, hits give low values 1 | S. cerevisiae deletion strains, strain wtn01, hits give low values 0.975 | S. cerevisiae strains, strain wild type, hits give low values 1
